Drawing on a collection of fitness landscapes (doi:10.1126/science.1257360), this text covers enrichment ratio for 195 variants.

B1: PhoQ; a variant is named by its letters at X, in order, P23837 (parent)
chain: MKKLLRLFFPLSLRVRFLLATAAVVLVLSLAYGMVALIGYSVSFDKTTFRLLRGESNLFYTLAKWENNKLHVELPENIDKQSPTMTLIYDENGQLLWAQRDVPWLMKMIQPDWLKSNGFHEIEADVNDTSLLLSGDHSIQQQLQEVREDDDDAEMTHSVAVNVYPATSRMPKLTIVVVDTIPVELKSSYMVWSWFIYVLSANLLLVIPLLWVAAWWSLRPIEALAKEVRELEEHNRELLNPATTRELTSLVRNLNRLLKSERERYDKYRTTLTDLTHSLKTPLXXLQXXLRSLRSEKMSVSDAEPVMLEQISRISQQIGYYLHRASMRGGTLLSRELHPVAPLLDNLTSALNKVYQRKGVNISLDISPEISFVGEQNDFVEVMGNVLDNACKYCLEFVEISARQTDEHLYIVVEDDGPGIPLSKREVIFDRGQRVDTLRPGQGVGLAVAREITEQYEGKIVAGESMLGGARMEVIFGRQHSAPKDE

Over roughly 140,000 sequences, “enrichment ratio after two sorts for PhoP signalling” has its median near 0; the highest 2% begin near 11. Many of the other results were omitted from the sample, so the highest values are more common in it than they were.

Variants of B1 are the subject of this test. Nature of the test: enrichment ratio after two sorts for PhoP signalling (ratio (wild type AVST 3.29)); higher = more functional. The conditions noted are these: with PhoP (E. coli).
With WSKW, the enrichment ratio was at most 0.25.
For HRWY, the enrichment ratio was at most 0.25.
Turning to RRQK, the enrichment ratio was at most 0.25.
Take PAKQ: the enrichment ratio is at most 0.25.
As for VEYL, the enrichment ratio was at most 0.25.
As to MFKL, the enrichment ratio is at most 0.25.
Turning to KGPS, the enrichment ratio is at most 0.25.
Take KVQA: the enrichment ratio is at most 0.25.
On to SMTV, for which the enrichment ratio was 11.4.
Take KAMF: the enrichment ratio is at most 0.25.
Regarding SDTV, the enrichment ratio stood at 13.5.
For the variant NAMF, the enrichment ratio is at most 0.25.
Consider KITV, for which the enrichment ratio is at most 0.25.
Turning to KFTV, the enrichment ratio was at most 0.25.
The figure for SYTV is 0.308.
Consider SAMF, for which the enrichment ratio came out at 14.8.
Take SVDV: the enrichment ratio was at most 0.25.
With SRTV, the enrichment ratio was at most 0.25.
Consider SVTV, for which the enrichment ratio is 11.3.
On to SMDV, for which the enrichment ratio is at most 0.25.
The figure for YFHI is at most 0.25; for TFLR it is 0.372.
On to GGFA, for which the enrichment ratio is at most 0.25.
As to GQMI, the enrichment ratio is at most 0.25.
Regarding LTAP, the enrichment ratio was at most 0.25.
On to RPSV, for which the enrichment ratio is at most 0.25.
The figure for WEGK is at most 0.25; for QYAI it is at most 0.25.
To QETV belongs at most 0.25.
On to STMD, for which the enrichment ratio is 9.32.
In the case of KYTV, the enrichment ratio is at most 0.25.
To SQGD belongs at most 0.25; to SITV, 11.8; to SPTV, at most 0.25.
Regarding NETV, the enrichment ratio amounted to 8.86.
Take KSTV: the enrichment ratio was at most 0.25.
To SQMD belongs 17.4; to AKTV, 5.31; to TETV, 17.9.
As for TKTV, the enrichment ratio was 20.
As for RQLF, the enrichment ratio is at most 0.25.
To MHPM belongs at most 0.25.
With IVSV, the enrichment ratio is at most 0.25.
The figure for LDYS is at most 0.25; for PIMI it is at most 0.25.
Take YPRI: the enrichment ratio is at most 0.25.
To KIFY belongs at most 0.25; to MMTV, at most 0.25.
Regarding STIS, the enrichment ratio stood at 8.13.
With SETV, the enrichment ratio turned out to be 14.9.
In the case of WIAV, the enrichment ratio was at most 0.25.
With KYAV, the enrichment ratio is at most 0.25.
For SLTV, the enrichment ratio came to 10.4.
Consider SSTV, for which the enrichment ratio turned out to be 10.5.
To STIV belongs 11.9.
NVTV: the enrichment ratio was at most 0.25.
Regarding TSTV, the enrichment ratio came to 26.5.
SIAV: the enrichment ratio is 12.2.
For YTIV, the enrichment ratio is 0.385.
With GKTV, the enrichment ratio was at most 0.25.
As for KFQS, the enrichment ratio is at most 0.25.
To SNDT belongs at most 0.25; to RWGI, at most 0.25.
As to EKED, the enrichment ratio was at most 0.25.
For the variant VMLL, the enrichment ratio was at most 0.25.
As for GWEH, the enrichment ratio is at most 0.25.
In the case of NLWG, the enrichment ratio is at most 0.25.
With DHDD, the enrichment ratio was at most 0.25.
In the case of KRSK, the enrichment ratio was at most 0.25.
Turning to APEA, the enrichment ratio is at most 0.25.
On to HQMW, for which the enrichment ratio was at most 0.25.
Turning to SWMV, the enrichment ratio was at most 0.25.
For the variant STMV, the enrichment ratio was found to be 12.8.
Take SAQV: the enrichment ratio turned out to be 0.569.
Take KAMA: the enrichment ratio was at most 0.25.
Take SAPV: the enrichment ratio came to 5.29.
As for SPMV, the enrichment ratio was at most 0.25.
With SAMV, the enrichment ratio worked out at 14.1.
Consider SAMA, for which the enrichment ratio was found to be 12.3.
SAFA: the enrichment ratio was at most 0.25.
As for KYMV, the enrichment ratio was at most 0.25.
To SIWV belongs at most 0.25; to SIMV, 13.6; to ILLG, at most 0.25.
As for KTTK, the enrichment ratio is at most 0.25.
As to TRRW, the enrichment ratio is at most 0.25.
On to QYNE, for which the enrichment ratio is at most 0.25.
On to MVYP, for which the enrichment ratio was at most 0.25.
Consider NQPT, for which the enrichment ratio is at most 0.25.
With QHTM, the enrichment ratio was at most 0.25.
As to YDVW, the enrichment ratio was at most 0.25.
KTCA: the enrichment ratio was at most 0.25.
For PMGE, the enrichment ratio was at most 0.25.
For the variant SQMW, the enrichment ratio was at most 0.25.
On to SQMV, for which the enrichment ratio stood at 22.1.
The figure for KQMV is at most 0.25.
To YHTC belongs at most 0.25; to AEWH, 22.3.
To AECF belongs 2.16.
On to AEWS, for which the enrichment ratio was 8.72.
Regarding AHIH, the enrichment ratio is at most 0.25.
In the case of AIIH, the enrichment ratio was found to be 2.68.
For AEFH, the enrichment ratio worked out at 1.2.
To AECH belongs 16.5; to AWCH, at most 0.25; to AECC, 16.3.
As to ADCC, the enrichment ratio amounted to 4.94.
Regarding AEIH, the enrichment ratio was found to be 60.7.
With AIWH, the enrichment ratio is at most 0.25.
To MYMC belongs at most 0.25; to KQLY, at most 0.25; to MMRL, at most 0.25.
With RHKQ, the enrichment ratio is at most 0.25.
HNLQ: the enrichment ratio is at most 0.25.
The figure for IHWA is at most 0.25; for AEQH it is at most 0.25.
For the variant AEMH, the enrichment ratio is 36.8.
As to AEGP, the enrichment ratio is at most 0.25.
In the case of AEGH, the enrichment ratio worked out at 12.9.
Regarding AEYH, the enrichment ratio is at most 0.25.
The figure for AEKH is at most 0.25.
As for EVPD, the enrichment ratio is at most 0.25.
As for EPIP, the enrichment ratio was at most 0.25.
In the case of NGMS, the enrichment ratio is at most 0.25.
On to TGMG, for which the enrichment ratio was determined as 17.2.
For the variant YYMV, the enrichment ratio is at most 0.25.
For the variant GGMS, the enrichment ratio was found to be 1.56.
The figure for GGEV is at most 0.25.
For the variant TGMS, the enrichment ratio was 12.8.
As for TGEV, the enrichment ratio worked out at 26.6.
As to QPMV, the enrichment ratio was at most 0.25.
On to NGMG, for which the enrichment ratio was at most 0.25.
With PGMG, the enrichment ratio was at most 0.25.
Take YTMV: the enrichment ratio came out at 12.2.
Take DEEV: the enrichment ratio is at most 0.25.
Take PEIA: the enrichment ratio was at most 0.25.
HVSH: the enrichment ratio is at most 0.25.
FEHR: the enrichment ratio was at most 0.25.
ENVM: the enrichment ratio is at most 0.25.
As for LMNE, the enrichment ratio was at most 0.25.
As for WNVD, the enrichment ratio is at most 0.25.
Turning to RCTL, the enrichment ratio is at most 0.25.
For the variant NGIV, the enrichment ratio is at most 0.25.
For the variant ICMW, the enrichment ratio was at most 0.25.
ICMV: the enrichment ratio turned out to be 13.2.
Consider ICIV, for which the enrichment ratio is at most 0.25.
As for GGMV, the enrichment ratio stood at 5.
For TGMV, the enrichment ratio was determined as 12.7.
Take RGMV: the enrichment ratio was at most 0.25.
Consider NGMD, for which the enrichment ratio was at most 0.25.
As to NGMV, the enrichment ratio came to 14.
Consider DFEW, for which the enrichment ratio is at most 0.25.
As to DSVD, the enrichment ratio was at most 0.25.
Turning to KHWM, the enrichment ratio is at most 0.25.
Regarding VFFE, the enrichment ratio is at most 0.25.
QDVC: the enrichment ratio is at most 0.25.
Regarding AYPL, the enrichment ratio is at most 0.25.
The figure for CSYH is at most 0.25; for FHNW it is at most 0.25; for IIGT it is at most 0.25.
In the case of SECI, the enrichment ratio turned out to be 28.3.
The figure for SECP is at most 0.25; for SEYD it is at most 0.25; for SECL it is 18.7.
The figure for SECA is 19.7; for NECL it is at most 0.25.
To SEAI belongs 7.14.
For SECK, the enrichment ratio is at most 0.25.
The figure for SEGD is 1.88; for SEEL it is at most 0.25; for SECS it is 20.4.
In the case of SEDH, the enrichment ratio was at most 0.25.
For the variant FMWQ, the enrichment ratio was at most 0.25.
Regarding KFFK, the enrichment ratio was at most 0.25.
EHGM: the enrichment ratio is at most 0.25.
Regarding IQWT, the enrichment ratio was at most 0.25.
Consider KMGN, for which the enrichment ratio is at most 0.25.
The figure for YTDA is at most 0.25; for VCDM it is at most 0.25; for EGPQ it is at most 0.25.
Take LCVP: the enrichment ratio was at most 0.25.
For MECQ, the enrichment ratio was at most 0.25.
As to SENE, the enrichment ratio was at most 0.25.
Regarding IWCG, the enrichment ratio was at most 0.25.
On to MECG, for which the enrichment ratio is 9.16.
For FECG, the enrichment ratio turned out to be 30.4.
For the variant SRCQ, the enrichment ratio is 1.15.
As to QECG, the enrichment ratio was 23.
In the case of STCG, the enrichment ratio turned out to be 9.46.
Regarding SECQ, the enrichment ratio stood at 11.4.
As for FEGG, the enrichment ratio is at most 0.25.
Regarding SENW, the enrichment ratio was at most 0.25.
As for SECE, the enrichment ratio was 15.4.
On to DDMI, for which the enrichment ratio is at most 0.25.
As to WKTT, the enrichment ratio is at most 0.25.
